# Source: PubChem BioAssay (EPA / NIEHS)
# Records with an inconclusive call do not appear. Calls of active or inactive are those of the source. Rule for the calls, unless noted: active = hit-call score of the fitted dose curve at least 0.9, where 1 is the maximum; inactive = score below 0.9.
# Legend:
# [1] = ATG_TAL_CIS: Attagene CIS-FACTORIAL HepG2 Assay for human TAL Basal Promoter (AID 2282966); settings: HepG2 Attagene cis-factorial TAL promoter reporter; actives raise or lower the signal;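 note: background control endpoint measuring basal TAL promoter reporter mRNA not a specific factor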
# Procedure, shortened: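 Background-control endpoint: basal TAL promoter reporter transcripts in transiently transfected HepG2, measured 24 h after dosing. Read-out by RT-PCR with fluorescent primer extension and capillary electrophoresis; gain or loss of signal fitted relative to DMSO.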
# [2] = ATG_TGFb_CIS: Attagene CIS-FACTORIAL HepG2 Assay for human Transforming Growth Factor (TGF) (AID 2282967); settings: HepG2 Attagene CIS TGFb reporter, mRNA transcription; actives raise or lower the signal
# Procedure, shortened: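 Multiplexed cis-reporter HepG2 system, 24 h treatment; mRNA induction read by fluorescence after RT-PCR and CE; DMSO negative control, bidirectional curve fitting.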
# [3] = ATG_VDRE_CIS: Attagene CIS-FACTORIAL HepG2 Assay for human Vitamin D Receptor Element (VDRE) (AID 2282968); settings: HepG2 VDRE cis-reporter transcription, actives raise or lower the signal
# Procedure, shortened: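 Transfected HepG2 reporter cells, chemical treatment 24 h. RNA isolated, cDNA amplified with reporter-specific primers, products analysed by capillary electrophoresis. Endpoint fitted in both directions versus DMSO.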
# [4] = molecular target: Estrogen receptor (Homo sapiens) (UniProt P03372); assay: ATG_ERa_TRANS: Attagene TRANS-FACTORIAL HepG2 Assay for human Estrogen Receptor alpha (ERa) (AID 2282970; active = hit-call score of the fitted dose curve at least 0.9, where 1 is the maximum); settings: HepG2 Attagene TRANS ERa GAL4 reporter, mRNA
# Procedure, shortened: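 Reporter transcripts were measured 24 h after dosing by RT-PCR with fluorescent primer extension and capillary electrophoresis. The system is transiently transfected HepG2 expressing exogenous NR-Gal4 chimeras driving GAL4-UAS reporters; DMSO is the baseline.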
# [5] = molecular target: X-box-binding protein 1 (Homo sapiens) (UniProt P17861); assay: ATG_Xbp1_CIS: Attagene CIS-FACTORIAL HepG2 Assay for human X-box Binding Protein 1 (XBP1) (AID 2282972); settings: HepG2 XBP1 cis-element reporter, Attagene multiplex; actives raise or lower the signal
# Procedure, shortened: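 Read-out: fluorescent reporter mRNA fragments resolved by capillary electrophoresis after RT-PCR. Human HepG2 liver cells carried transfected cis-promoter reporter units and were exposed to chemicals for 24 hours. Gain or loss of signal fitted relative to DMSO baseline.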
# [6] = molecular target: Oxysterols receptor LXR-beta (Homo sapiens) (UniProt P55055); assay: ATG_LXRb_TRANS: Attagene TRANS-FACTORIAL HepG2 Assay for human Liver X Receptor beta (LXRb) (AID 2282981; active = hit-call score of the fitted dose curve at least 0.9, where 1 is the maximum); settings: HepG2 Attagene TRANS GAL4-LXRb reporter, mRNA
# Procedure, shortened: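 Liver-derived HepG2 cells transfected with Gal4-responsive reporters were dosed for 24 h. Activation was scored as rise in reporter mRNA, by RT-PCR and capillary electrophoresis, above DMSO baseline.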
# [7] = ATG_M_06_TRANS: Attagene TRANS-FACTORIAL HepG2 Assay for M06 Transcription Factor (Internal Marker) (AID 2282983; active = hit-call score of the fitted dose curve at least 0.9, where 1 is the maximum;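 note: reporter transcript level by RT-PCR then capillary electrophoresis fluorescence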); settings: HepG2 Attagene TRANS M06 internal marker reporter
# Procedure, shortened: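 Background-control reporter readout: after 24 h chemical exposure of transiently transfected HepG2 (GAL4-UAS reporter units), mRNA quantified by RT-PCR with fluorescent labeling and capillary electrophoresis. Gain-of-signal fitting against DMSO baseline.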
# [8] = ATG_M_32_TRANS: Attagene TRANS-FACTORIAL HepG2 Assay for M32 Transcription Factor (Internal Marker) (AID 2282984; active = hit-call score of the fitted dose curve at least 0.9, where 1 is the maximum); settings: HepG2 Attagene TRANS M32 internal marker reporter
# Procedure, shortened: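 Fluorescence-detected mRNA induction, HepG2 liver cells, 24 h after dosing. Multiple GAL4-UAS reporter units introduced by transient transfection; background-control endpoint analysed for gain of signal against DMSO.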
# [9] = molecular target: Transcriptional activator Myb (Homo sapiens) (UniProt P10242); assay: ATG_Myb_CIS: Attagene CIS-FACTORIAL HepG2 Assay for human Myeloblastosis (Myb) Proto-Oncogene Transcription Factor (AID 2282986); settings: HepG2 Attagene CIS-FACTORIAL Myb reporter transcription; actives raise or lower the signal
# Procedure, shortened: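 Fluorescence signals from capillary electrophoresis of RT-PCR-amplified reporter cDNA give the read-out. Cells: HepG2 transfected with multiple cis-regulated reporter units. Exposure lasts 24 hours; DMSO defines baseline for gain or loss of signal.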
# [10] = molecular target: Nuclear respiratory factor 1 (Homo sapiens) (UniProt Q16656); assay: ATG_NRF1_CIS: Attagene CIS-FACTORIAL HepG2 Assay for human Nuclear Respiratory Factor 1 (NRF1) Orphan Gene (AID 2282987); settings: HepG2 NRF1 cis-element reporter, Attagene multiplex; actives raise or lower the signal
# Procedure, shortened: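 Transcriptional reporter readout, one component of a 52-endpoint multiplexed HepG2 panel. Exposure 24 h; mRNA detected via RT-PCR and fluorescent capillary electrophoresis; fitting in both directions against DMSO.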
# [11] = molecular target: Bile acid receptor (Homo sapiens) (UniProt Q96RI1); assay: ATG_FXR_TRANS: Attagene TRANS-FACTORIAL HepG2 Assay for Farnesoid X Receptor (FXR) (AID 2282979; active = hit-call score of the fitted dose curve at least 0.9, where 1 is the maximum;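 note: hits raise reporter mRNA above DMSO so AC50 marks FXR activation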); settings: HepG2 Attagene TRANS FXR-GAL4 reporter transcription
# Procedure, shortened: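 Reporter transcripts from transfected HepG2 cells were measured 24 h after dosing, using RT-PCR with capillary electrophoresis of 6-FAM-labelled fragments. The read-out reflects activity of exogenous FXR-Gal4 chimera on GAL4-UAS units, with induction relative to DMSO.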
# [12] = molecular target: Oxysterols receptor LXR-alpha (Homo sapiens) (UniProt Q13133); assay: ATG_LXRa_TRANS: Attagene TRANS-FACTORIAL HepG2 Assay for human Liver X Receptor alpha (LXRa) (AID 2282980; active = hit-call score of the fitted dose curve at least 0.9, where 1 is the maximum); settings: HepG2 Attagene TRANS reporter, LXRa transactivation
# Procedure, shortened: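 Chemical-induced reporter mRNA measured by RT-PCR with fluorescent labelling and capillary electrophoresis after 24 h dosing of transiently transfected HepG2 cells expressing exogenous NR-Gal4 chimeras; increases scored against DMSO baseline.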
# [13] = molecular target: Hepatocyte nuclear factor 4-alpha (Homo sapiens) (UniProt P41235); assay: ATG_HNF4a_TRANS: Attagene TRANS-FACTORIAL HepG2 Assay for human Hepatocyte Nuclear Factor 4 alpha (HNF4a) (AID 2282982; active = hit-call score of the fitted dose curve at least 0.9, where 1 is the maximum); settings: HepG2 HNF4a transactivation reporter, mRNA readout
# Procedure, shortened: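 Using HepG2 liver cells transfected with GAL4-UAS reporter units, chemical-induced mRNA increases were assessed after 24 hours. Fluorescent RT-PCR fragments were separated by capillary electrophoresis and compared with DMSO negative controls.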
# [14] = ATG_GAL4_TRANS: Attagene TRANS-FACTORIAL HepG2 Assay for GAL4 (Internal Marker) (AID 2282976; active = hit-call score of the fitted dose curve at least 0.9, where 1 is the maximum); settings: HepG2 Attagene TRANS GAL4 internal marker reporter
# Procedure, shortened: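 In transfected human HepG2 liver cells dosed 24 h, GAL4 reporter mRNA serves as a baseline marker. Detection by RT-PCR with fluorescent capillary electrophoresis, activity fitted upward relative to DMSO.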
# [15] = molecular target: Steroid hormone receptor ERR1 (Homo sapiens) (UniProt P11474); assay: ATG_ERRa_TRANS: Attagene TRANS-FACTORIAL HepG2 Assay for human Estrogen-Related Receptor alpha (ERRa) (AID 2282971; active = hit-call score of the fitted dose curve at least 0.9, where 1 is the maximum); settings: HepG2 Attagene TRANS reporter, ERRa transactivation
# Procedure, shortened: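 Reporter transcripts from ERRa-Gal4 chimera activity measured in transiently transfected human HepG2 cells 24 hours after dosing, using RT-PCR with 6-FAM primer extension, HpaI digestion and capillary electrophoresis; DMSO is baseline.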
# [16] = ATG_M_19_TRANS: Attagene TRANS-FACTORIAL HepG2 Assay for M19 Transcription Factor (Internal Marker) (AID 2282974; active = hit-call score of the fitted dose curve at least 0.9, where 1 is the maximum); settings: HepG2 Attagene TRANS-FACTORIAL M19 internal marker reporter
# Procedure, shortened: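 Measured here: internal-marker reporter transcript from HepG2 cells transfected with MRTUs, harvested at 24 h. cDNA PCR products were 6-FAM labelled by primer extension, cut with HpaI for 2 h at 37 C, and resolved by CE.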
# [17] = molecular target: Estrogen-related receptor gamma (Homo sapiens) (UniProt P62508); assay: ATG_ERRg_TRANS: Attagene TRANS-FACTORIAL HepG2 Assay for human Estrogen-Related Receptor gamma (ERRg) (AID 2282977; active = hit-call score of the fitted dose curve at least 0.9, where 1 is the maximum;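 note: hits increase reporter signal over DMSO so potencies reflect activators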); settings: HepG2 Attagene TRANS reporter, ERRg transactivation
# Procedure, shortened: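 Readout: fluorescent reporter-mRNA fragments resolved by capillary electrophoresis after RT-PCR and HpaI cut. Cells: transiently transfected HepG2 carrying GAL4-UAS reporters driven by exogenous NR-Gal4 chimeras, dosed 24 h. Activity fitted upward relative to DMSO baseline.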
# [18] = molecular target: Nuclear receptor subfamily 4 group A member 2 (Homo sapiens) (UniProt P43354); assay: ATG_NURR1_TRANS: Attagene TRANS-FACTORIAL HepG2 Assay for human Nuclear Receptor Related Protein 1 (NURR1) (AID 2282985; active = hit-call score of the fitted dose curve at least 0.9, where 1 is the maximum); settings: HepG2 Attagene TRANS reporter, mRNA readout
# Procedure, shortened: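 Chimeric NR-Gal4 proteins were expressed in human HepG2 cells bearing GAL4-UAS reporter units, and induced reporter mRNA was quantified 24 h post-dosing by RT-PCR and capillary electrophoresis.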
# Chain of Estrogen-related receptor gamma (Homo sapiens) (P62508 whole entry, looked up, the tested form may be a part): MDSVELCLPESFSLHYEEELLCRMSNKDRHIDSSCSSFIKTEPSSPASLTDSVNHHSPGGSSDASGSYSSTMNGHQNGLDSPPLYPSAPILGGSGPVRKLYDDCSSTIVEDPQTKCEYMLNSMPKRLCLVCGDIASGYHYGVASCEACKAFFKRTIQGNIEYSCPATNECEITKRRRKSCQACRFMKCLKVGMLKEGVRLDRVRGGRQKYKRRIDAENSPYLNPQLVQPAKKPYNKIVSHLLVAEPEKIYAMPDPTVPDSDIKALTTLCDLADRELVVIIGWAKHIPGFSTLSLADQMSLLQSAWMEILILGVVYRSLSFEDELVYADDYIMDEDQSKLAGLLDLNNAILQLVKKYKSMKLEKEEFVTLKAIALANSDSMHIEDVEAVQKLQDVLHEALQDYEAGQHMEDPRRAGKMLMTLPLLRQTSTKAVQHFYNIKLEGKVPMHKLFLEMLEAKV
# Chain of Hepatocyte nuclear factor 4-alpha (Homo sapiens) (P41235 whole entry, looked up, the tested form may be a part): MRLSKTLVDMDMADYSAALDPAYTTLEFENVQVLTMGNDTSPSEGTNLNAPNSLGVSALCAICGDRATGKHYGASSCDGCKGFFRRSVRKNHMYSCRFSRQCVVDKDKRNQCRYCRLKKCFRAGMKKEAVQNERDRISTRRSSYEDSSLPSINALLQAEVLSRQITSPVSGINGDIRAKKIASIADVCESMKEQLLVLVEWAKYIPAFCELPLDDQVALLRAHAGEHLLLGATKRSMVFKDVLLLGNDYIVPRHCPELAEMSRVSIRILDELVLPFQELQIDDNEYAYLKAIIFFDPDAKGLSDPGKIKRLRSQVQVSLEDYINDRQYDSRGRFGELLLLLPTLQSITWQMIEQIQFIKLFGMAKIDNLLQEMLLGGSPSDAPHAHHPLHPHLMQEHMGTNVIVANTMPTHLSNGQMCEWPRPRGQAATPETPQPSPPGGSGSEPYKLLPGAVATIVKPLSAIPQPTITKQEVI
# Chain of Estrogen receptor (Homo sapiens) (P03372 whole entry, looked up, the tested form may be a part): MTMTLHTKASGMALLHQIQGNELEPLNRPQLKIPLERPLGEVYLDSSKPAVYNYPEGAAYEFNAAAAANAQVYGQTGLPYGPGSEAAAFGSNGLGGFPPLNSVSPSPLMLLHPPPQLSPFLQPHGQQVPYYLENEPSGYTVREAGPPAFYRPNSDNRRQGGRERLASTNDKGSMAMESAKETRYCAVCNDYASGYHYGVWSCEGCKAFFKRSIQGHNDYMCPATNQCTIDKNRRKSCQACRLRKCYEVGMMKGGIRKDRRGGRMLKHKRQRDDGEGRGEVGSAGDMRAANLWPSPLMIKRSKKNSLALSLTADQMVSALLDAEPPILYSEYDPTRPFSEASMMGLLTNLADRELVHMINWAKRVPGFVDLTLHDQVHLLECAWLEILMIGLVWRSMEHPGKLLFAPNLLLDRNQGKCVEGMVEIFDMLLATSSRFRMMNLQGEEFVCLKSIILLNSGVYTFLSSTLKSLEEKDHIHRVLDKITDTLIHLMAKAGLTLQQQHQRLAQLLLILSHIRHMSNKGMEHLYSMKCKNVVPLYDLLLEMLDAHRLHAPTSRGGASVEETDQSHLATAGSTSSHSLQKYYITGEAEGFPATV
# Chain of Transcriptional activator Myb (Homo sapiens) (P10242 whole entry, looked up): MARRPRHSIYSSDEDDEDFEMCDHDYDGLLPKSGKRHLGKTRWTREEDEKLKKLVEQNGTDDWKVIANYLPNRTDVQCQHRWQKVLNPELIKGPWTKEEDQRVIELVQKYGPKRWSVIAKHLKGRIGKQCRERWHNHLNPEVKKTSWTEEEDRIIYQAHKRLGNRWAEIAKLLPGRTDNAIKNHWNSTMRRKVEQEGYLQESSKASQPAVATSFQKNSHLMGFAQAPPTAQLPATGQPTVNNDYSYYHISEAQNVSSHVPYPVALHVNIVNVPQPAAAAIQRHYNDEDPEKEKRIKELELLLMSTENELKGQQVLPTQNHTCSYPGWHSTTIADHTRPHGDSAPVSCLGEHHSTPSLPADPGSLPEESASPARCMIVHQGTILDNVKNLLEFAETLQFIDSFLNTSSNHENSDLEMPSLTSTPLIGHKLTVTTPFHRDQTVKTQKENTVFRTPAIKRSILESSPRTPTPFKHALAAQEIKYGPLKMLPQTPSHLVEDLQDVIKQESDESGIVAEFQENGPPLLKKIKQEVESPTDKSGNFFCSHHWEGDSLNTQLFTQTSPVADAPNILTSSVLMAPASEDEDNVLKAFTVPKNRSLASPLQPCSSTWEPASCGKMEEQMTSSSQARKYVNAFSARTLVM
# Chain of Nuclear respiratory factor 1 (Homo sapiens) (Q16656 whole entry, looked up): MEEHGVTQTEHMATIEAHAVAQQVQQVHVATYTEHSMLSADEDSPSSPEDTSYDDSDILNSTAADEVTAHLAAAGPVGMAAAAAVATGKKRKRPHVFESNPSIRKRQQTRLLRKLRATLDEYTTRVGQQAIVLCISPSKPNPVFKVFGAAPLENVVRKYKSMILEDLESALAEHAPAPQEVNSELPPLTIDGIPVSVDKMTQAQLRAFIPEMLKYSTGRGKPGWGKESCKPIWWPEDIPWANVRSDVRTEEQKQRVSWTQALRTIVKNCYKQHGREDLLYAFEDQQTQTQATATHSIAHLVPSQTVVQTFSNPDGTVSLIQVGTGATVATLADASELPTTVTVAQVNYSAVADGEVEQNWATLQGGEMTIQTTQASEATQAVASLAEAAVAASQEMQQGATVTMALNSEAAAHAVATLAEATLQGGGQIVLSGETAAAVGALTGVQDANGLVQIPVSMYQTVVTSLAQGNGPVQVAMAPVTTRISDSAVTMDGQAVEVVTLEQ
# Chain of Steroid hormone receptor ERR1 (Homo sapiens) (P11474 whole entry, looked up, the tested form may be a part): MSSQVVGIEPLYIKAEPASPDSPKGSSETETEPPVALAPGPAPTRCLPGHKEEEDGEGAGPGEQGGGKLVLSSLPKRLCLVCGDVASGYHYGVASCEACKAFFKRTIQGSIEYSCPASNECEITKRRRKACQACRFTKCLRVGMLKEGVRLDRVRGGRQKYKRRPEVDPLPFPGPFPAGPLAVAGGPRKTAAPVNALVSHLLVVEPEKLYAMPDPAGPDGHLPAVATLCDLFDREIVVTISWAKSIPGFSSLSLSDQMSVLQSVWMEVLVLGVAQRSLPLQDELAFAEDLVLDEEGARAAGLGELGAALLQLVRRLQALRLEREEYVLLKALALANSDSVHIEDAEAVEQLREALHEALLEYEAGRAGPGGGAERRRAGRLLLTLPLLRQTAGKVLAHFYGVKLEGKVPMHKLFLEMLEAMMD
# Chain of X-box-binding protein 1 (Homo sapiens) (P17861 whole entry, looked up, the tested form may be a part): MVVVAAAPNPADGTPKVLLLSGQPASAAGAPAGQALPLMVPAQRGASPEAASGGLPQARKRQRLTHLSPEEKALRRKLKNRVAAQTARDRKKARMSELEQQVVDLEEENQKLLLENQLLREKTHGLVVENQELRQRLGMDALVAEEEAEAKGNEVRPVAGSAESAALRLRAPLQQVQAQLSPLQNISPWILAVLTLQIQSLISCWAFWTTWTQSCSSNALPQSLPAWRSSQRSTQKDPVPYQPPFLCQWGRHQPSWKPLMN
# Chain of Oxysterols receptor LXR-beta (Homo sapiens) (P55055 whole entry, looked up, the tested form may be a part): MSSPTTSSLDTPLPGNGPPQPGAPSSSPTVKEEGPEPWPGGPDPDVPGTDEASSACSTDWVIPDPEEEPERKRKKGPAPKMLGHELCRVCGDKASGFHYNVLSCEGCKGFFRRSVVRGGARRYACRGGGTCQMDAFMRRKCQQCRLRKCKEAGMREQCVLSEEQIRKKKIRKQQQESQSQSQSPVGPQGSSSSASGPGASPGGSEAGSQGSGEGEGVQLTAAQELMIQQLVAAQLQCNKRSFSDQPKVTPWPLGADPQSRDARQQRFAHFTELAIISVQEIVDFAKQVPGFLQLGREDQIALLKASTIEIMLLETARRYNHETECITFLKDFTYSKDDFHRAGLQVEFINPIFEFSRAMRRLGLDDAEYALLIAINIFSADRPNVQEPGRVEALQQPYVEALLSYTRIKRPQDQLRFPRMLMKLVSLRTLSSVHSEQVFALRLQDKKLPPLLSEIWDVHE
# Chain of Oxysterols receptor LXR-alpha (Homo sapiens) (Q13133 whole entry, looked up, the tested form may be a part): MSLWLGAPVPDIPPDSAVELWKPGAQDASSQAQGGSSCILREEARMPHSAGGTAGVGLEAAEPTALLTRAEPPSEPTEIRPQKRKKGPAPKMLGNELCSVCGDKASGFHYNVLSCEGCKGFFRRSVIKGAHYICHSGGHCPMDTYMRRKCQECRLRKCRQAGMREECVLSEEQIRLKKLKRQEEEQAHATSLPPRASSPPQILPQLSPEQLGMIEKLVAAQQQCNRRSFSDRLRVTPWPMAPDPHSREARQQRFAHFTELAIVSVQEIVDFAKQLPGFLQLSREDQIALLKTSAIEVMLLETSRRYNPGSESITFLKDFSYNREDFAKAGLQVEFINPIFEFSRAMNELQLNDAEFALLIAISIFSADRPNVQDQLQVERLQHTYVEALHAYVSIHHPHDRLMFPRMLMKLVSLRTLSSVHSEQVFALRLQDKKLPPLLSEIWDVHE
# Chain of Nuclear receptor subfamily 4 group A member 2 (Homo sapiens) (P43354 whole entry, looked up, the tested form may be a part): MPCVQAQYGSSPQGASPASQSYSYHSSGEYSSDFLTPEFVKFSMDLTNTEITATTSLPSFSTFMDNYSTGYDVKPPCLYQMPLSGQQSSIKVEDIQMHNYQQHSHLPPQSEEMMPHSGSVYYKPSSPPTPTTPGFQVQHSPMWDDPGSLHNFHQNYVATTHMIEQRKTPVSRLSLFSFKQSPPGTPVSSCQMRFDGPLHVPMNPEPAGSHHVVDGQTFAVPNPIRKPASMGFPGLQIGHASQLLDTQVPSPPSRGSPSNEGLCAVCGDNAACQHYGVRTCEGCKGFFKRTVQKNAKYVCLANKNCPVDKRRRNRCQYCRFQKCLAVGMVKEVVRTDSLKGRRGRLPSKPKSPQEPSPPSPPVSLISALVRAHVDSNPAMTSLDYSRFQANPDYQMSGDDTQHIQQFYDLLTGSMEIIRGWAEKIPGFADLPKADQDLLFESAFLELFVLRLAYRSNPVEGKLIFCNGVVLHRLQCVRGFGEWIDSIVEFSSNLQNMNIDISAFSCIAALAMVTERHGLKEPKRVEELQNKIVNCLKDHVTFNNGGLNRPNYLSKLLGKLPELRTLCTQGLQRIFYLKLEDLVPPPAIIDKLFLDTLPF
smiles,measurement,setting,value
O=C(O)c1ccccc1Nc1cccc(C(F)(F)F)c1,outcome,[1],inactive
same,outcome,[2],inactive
same,AC50,[3],44.5 µM (active)
same,outcome,[4],inactive
same,AC50,[5],76.5 µM (active)
same,outcome,[6],inactive
same,outcome,[7],inactive
same,outcome,[8],inactive
same,outcome,[9],inactive
same,outcome,[10],inactive
Oc1ccc(Cl)cc1Cc1cc(Cl)ccc1O,outcome,[1],inactive
same,AC50,[2],11.1 µM (active)
same,AC50,[3],7 µM (active)
same,outcome,[4],inactive
same,AC50,[5],6.64 µM (active)
same,outcome,[11],inactive
same,outcome,[12],inactive
same,outcome,[13],inactive
same,outcome,[7],inactive
same,outcome,[9],inactive
same,outcome,[10],inactive
Cc1cc(C)c(C(=O)O)c(C)c1,outcome,[1],inactive
same,outcome,[2],inactive
same,outcome,[3],inactive
same,outcome,[4],inactive
same,outcome,[5],inactive
same,outcome,[14],inactive
same,outcome,[6],inactive
same,outcome,[7],inactive
same,outcome,[8],inactive
same,outcome,[9],inactive
same,outcome,[10],inactive
CCOC(=O)c1ccccc1C(=C1C=C(Br)C(=O)C(Br)=C1)c1cc(Br)c(O)c(Br)c1,outcome,[1],inactive
same,outcome,[2],inactive
same,AC50,[3],25.9 µM (active)
same,outcome,[4],inactive
same,AC50,[5],34.4 µM (active)
same,outcome,[13],inactive
same,outcome,[7],inactive
same,outcome,[8],inactive
same,outcome,[9],inactive
same,outcome,[10],inactive
Cn1c([N+](=O)[O-])cnc1COC(N)=O,outcome,[1],inactive
same,outcome,[2],inactive
same,outcome,[3],inactive
same,outcome,[15],inactive
same,outcome,[5],inactive
same,outcome,[16],inactive
same,outcome,[17],inactive
same,outcome,[6],inactive
same,outcome,[18],inactive
same,outcome,[9],inactive
same,outcome,[10],inactive
CN(C)c1ccc(C(=N)c2ccc(N(C)C)cc2)cc1,outcome,[1],inactive
same,outcome,[2],inactive
same,AC50,[3],1.29 µM (active)
same,outcome,[4],inactive
same,AC50,[5],1.21 µM (active)
same,outcome,[12],inactive
same,outcome,[6],inactive
same,outcome,[13],inactive
same,outcome,[7],inactive
same,AC50,[8],106 µM (active)
same,outcome,[18],inactive
same,outcome,[9],inactive
same,outcome,[10],inactive
CCCCCC(C)O (stereo not drawn),outcome,[1],inactive
same,outcome,[2],inactive
same,outcome,[3],inactive
same,outcome,[4],inactive
same,outcome,[5],inactive
same,outcome,[14],inactive
same,outcome,[12],inactive
same,outcome,[6],inactive
same,outcome,[13],inactive
same,outcome,[7],inactive
same,outcome,[9],inactive
same,outcome,[10],inactive
CCO[Si](C)(OCC)OCC,outcome,[1],inactive
same,outcome,[2],inactive
same,outcome,[3],inactive
same,outcome,[4],inactive
same,outcome,[5],inactive
same,outcome,[7],inactive
same,outcome,[9],inactive
same,outcome,[10],inactive
O=C1CCCC1,outcome,[1],inactive
same,outcome,[2],inactive
same,outcome,[3],inactive
same,outcome,[15],inactive
same,outcome,[5],inactive
same,outcome,[16],inactive
same,outcome,[14],inactive
same,outcome,[17],inactive
same,outcome,[6],inactive
same,outcome,[8],inactive
same,outcome,[9],inactive
same,outcome,[10],inactive
CCc1nccnc1C,outcome,[1],inactive
same,outcome,[2],inactive
same,outcome,[3],inactive
same,outcome,[15],inactive
same,outcome,[5],inactive
same,outcome,[16],inactive
same,outcome,[14],inactive
same,outcome,[17],inactive
same,outcome,[6],inactive
same,outcome,[13],inactive
same,outcome,[7],inactive
same,outcome,[8],inactive
same,outcome,[9],inactive
same,outcome,[10],inactive
CCCOCCOCCOCCO,outcome,[1],inactive
same,outcome,[2],inactive
same,outcome,[3],inactive
same,outcome,[15],inactive
same,outcome,[5],inactive
same,outcome,[16],inactive
same,outcome,[17],inactive
same,outcome,[12],inactive
same,outcome,[6],inactive
same,outcome,[9],inactive
same,outcome,[10],inactive
